Screening data (PubChem)
ELG1 genotox = qHTS screen for small molecules that induce genotoxicity in human embryonic kidney (HEK293T) cells expressing luciferase-tagged ELG1; AID 504466, 2011; 330,000 compounds, 1.3% hits; Potency, µM (series often up to 46 µM), inactives show at the highest dose activity change, positive = activation, most hits filed as activators; HEK293T ELG1-luciferase reporter, luminescence, 16 h; also: % of control where 0% means no effect; nearly all actives have a fitted effect of over 60% in size
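Luminescence read-out: rising ELG1-luciferase signal, reflecting elevated ELG1 protein under genetic stress, flags genotoxic compounds. Cells were treated for 16 hr at 37 °C before ONE-Glo detection.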
FLuc counter = qHTS profiling assay for firefly luciferase inhibitor/activator using purifed enzyme and Km concentrations of substrates (counterscreen for miR-21 project). purified FLuc, Km substrates, luminescence inhibition. Potency, µM (top dose mostly 57.5 µM), inactives show at the highest dose activity change, negative = inhibition, most hits filed as inhibitors. 360,000 compounds, 6.9% hits. AID 588342, 2011;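 also: plate controls were vehicle for no effect and reference inhibitor for full effect; nearly all actives have a fitted effect of over 55% in size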
Target sequence (P08659 whole entry, looked up): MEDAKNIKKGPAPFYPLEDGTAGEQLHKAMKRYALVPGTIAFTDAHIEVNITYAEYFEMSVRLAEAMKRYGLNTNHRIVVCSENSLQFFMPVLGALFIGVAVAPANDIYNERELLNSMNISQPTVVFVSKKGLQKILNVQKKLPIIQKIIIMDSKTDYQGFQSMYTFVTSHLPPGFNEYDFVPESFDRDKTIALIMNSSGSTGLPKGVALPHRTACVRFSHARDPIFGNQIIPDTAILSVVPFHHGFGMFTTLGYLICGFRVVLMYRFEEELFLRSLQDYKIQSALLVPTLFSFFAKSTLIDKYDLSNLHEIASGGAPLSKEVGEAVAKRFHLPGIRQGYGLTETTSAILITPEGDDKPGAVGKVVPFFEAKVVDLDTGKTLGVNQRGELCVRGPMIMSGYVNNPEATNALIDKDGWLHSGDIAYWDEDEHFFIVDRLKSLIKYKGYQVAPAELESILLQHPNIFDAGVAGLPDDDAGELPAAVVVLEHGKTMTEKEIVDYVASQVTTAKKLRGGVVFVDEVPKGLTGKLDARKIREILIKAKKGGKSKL
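Purified P. pyralis luciferase, 10 nM final, with Km-level 10 uM D-luciferin and 10 uM ATP in 50 mM Tris acetate pH 7.5, 10 mM Mg acetate, 0.01% Tween-20, 0.05% BSA; 6-point qHTS titration about 60 µM downward; luminescence read.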
Luc counter = Counterscreen for Luciferase (Kinase-Glo TM) Inhibition; Luciferin 4-monooxygenase (Photuris pensylvanica), Q27757; Kinase-Glo luciferase, ATP luminescence, 8 min; Potency, µM (series often up to 38.3 µM), for inactives: top-dose activity change, negative = inhibition, most hits filed as inhibitors; 200,000 compounds, 0.28% hits; also: % is scaled to controls: 0 for no effect and ±100 for the full control effect; nearly all actives have a fitted effect of over 60% in size
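Compounds were added to a substrate mix at pH 7.2 (50 mM imidazole, 10 uM ATP, within the enzyme's linear range), followed by Kinase-Glo detection reagent; luminescence was measured after 8 minutes at ambient temperature.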
Rab9 promoter act = qHTS Assay for Rab9 Promoter Activators; Huh7 Rab9 promoter-luciferase reporter, luminescence, 24 h; Potency, µM (series often up to 9.22 µM), for the others: top-dose activation, negative = inhibition, actives largely listed as activators; 320,000 compounds, 2.8% hits; AID 485297, 2010; also: % of control where 0% means no effect; nearly all actives have a fitted effect of over 60% in size
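Luciferase signal after 10 min detection reagent at ambient indicates Rab9 promoter upregulation; stably transfected Huh7 cells were treated 24 h with compound in DMSO at 37 °C, 5% CO2.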
NPC1 prom act = qHTS Assay for NPC1 Promoter Activators | Huh7 NPC1 promoter luciferase reporter, 24 h | Potency, µM (top dose mostly 9.22 µM), for the others: at the top dose activation, hits mostly activators | 320,000 compounds, 2.4% hits; also: % of control where 0% means no effect; nearly all actives have a fitted effect of over 60% in size
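Quantitative HTS used a cell-based reporter: Huh7 cells stably bearing the NPC1 promoter upstream of luciferase were treated with compounds for 24 h, and promoter activation was read as luminescence.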
SMN2 splice enh = qHTS Assay for Enhancers of SMN2 Splice Variant Expression. 210,000 compounds, 2.8% hits. HEK293 SMN2-luciferase splicing reporter, luminescence, 30-36 h. Potency, µM (highest dose often 46.1 µM), without a hit: at the highest dose activity change, positive = activation, actives largely listed as activators; also: % of control where 0% means no effect; nearly all actives have a fitted effect of over 55% in size
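HEK293 cells carry an SMN2 […]–luciferase reporter in which exon 7 inclusion puts luciferase in frame. Cells were plated 10-12 h before compound addition, then incubated 30-36 h at 37C. ONE-Glo luminescence was read; sodium butyrate at 4.5 mM final served as control.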
Active calls of the source: *; ? = inconclusive; nt = not tested or not shown; ! = not active in a repeat; [ ] = dose if it differs, or a comment. In the library only some 7.3% were active in any assay of this set; here they are far more common. Calls follow the shape of the dose curve; as a rule, active = well fitted curve in the direction sought with a large enough effect; inconclusive = small, poorly fitted or top-dose-only effect, or another doubt; inactive = no such curve, though single readings can be large; an effect the other way counts as inactive or inconclusive. Potency is read from the fitted curve at half-maximal effect.

SMILES	ELG1 genotox	FLuc counter	Luc counter	Rab9 promoter act	NPC1 prom act	SMN2 splice enh
CCC1CCCCN1C(=O)CSc1nnc(-c2cccs2)o1 (configuration not stated)	6.5µM*	17µM*	-3%	3.2µM*	?	?
CCCCNc1nc(Oc2ccc(=O)n(C)n2)nc(N2CCOCC2)n1	nt	4%	nt	nt	nt	?
O=C(Nc1ccc(Cl)c(Cl)c1)N(Cc1c[nH]c2ccccc12)C1CCCCC1	nt	-6%	nt	nt	nt	4%
CN(C)CCCNc1cc(C(C)(C)C)nc2c(-c3ccccc3)cnn12	?	8.5µM*	nt	4µM*	3.5µM*	nt
Cn1cnc([N+](=O)[O-])c1Sc1nc(N)nc2c1ncn2[C@H]1C[C@H](O)[C@@H](CO)O1	nt	nt	-7%[7.66 µM]	nt	nt	-28%[9.22 µM]
CCOc1ccc(/C=C/C(=O)c2ccc(-c3ccccc3)cc2)cc1	-5%	-8%	0%	-5%	2%	-20%
O=C(COc1ccc2ccc(=O)oc2c1)Nc1nccs1	?	15µM*	nt	2.8µM*	2.2µM*	nt
CC(CNC(=O)Cn1ncc2c3ccccc3n(Cc3cccc(Cl)c3)c2c1=O)c1ccccc1 (configuration not stated)	nt	3%	nt	nt	nt	1%
c1ccc(CCNc2nc3ccccc3s2)cc1	?	19µM*	0%	?	?	-12%
CCOc1ccc(/C=C/C(=O)Nc2cccc(C(C)=O)c2)cc1	7%	1.2µM*	-1%	?	?	?
COc1ccc(OCC(=O)Nc2nnc(S(=O)(=O)N3CCCCCC3)s2)cc1	-1%	15µM*!	nt	-1%	2%	nt
O=[N+]([O-])c1cccc(N/N=C/c2cccc3ccccc23)c1	12%	19µM*	-1%	12%	5%	?
CCC(=O)Nc1ccccc1-c1nc2ccccc2n(C(C)C(=O)Nc2ccc(OC)cc2)c1=O (configuration not stated)	nt	-13%	nt	nt	nt	nt
CN(C)/C=C1\N=C(c2ccc(Cl)cc2Cl)OC1=O	9.2µM*	?	-2%	0.63µM*	1.1µM*	-32%
NNC(=O)c1cc2c(ccc3ccccc32)o1	0%	-18%	2%	-2%	-2%	-3%
COc1cc(OC)cc(-n2c(=O)c3ccccc3n(CC(=O)NCCc3ccc(OC)c(OC)c3)c2=O)c1	nt	1%	nt	nt	nt	4%
CCOC(=O)C(Cc1c[nH]c2ccccc12)NC(=O)COc1ccc(Cl)c(C)c1 (configuration not stated)	nt	-13%	nt	nt	nt	-12%
COc1ccc(Nc2cc(C(=O)NCc3ccco3)c3ccccc3n2)c(OC)c1	-6%	15µM*	1%	-3%	-3%	4%
CCN(CC)c1ccc(/C=N/NC(=O)Cc2cccs2)cc1	3%	27µM*	0%	-3%	12%	-1%
O=C(NCc1ccc2c(c1)CCN2C(=O)c1ccccc1)c1ccco1	nt	-15%	nt	nt	nt	nt
CCCCCCOC(=O)c1ccc(N)cc1	?	11µM*	nt	?	?	nt
Cc1ccc(SCc2cn3ccccc3n2)cc1	5.2µM*	5.4µM*	nt	1.6µM*	1.3µM*	nt
COc1ccc2c(CNCc3ccco3)c(C(=O)O)n(Cc3cccc(F)c3)c2c1	nt	-16%	nt	nt	nt	nt
Cc1ccc(NC(=O)C(=O)NCc2ccco2)cc1	nt	-17%	nt	nt	nt	18µM*
CCCCc1ccc(-c2nc(NC(=O)C3C4CCC(O4)C3C(=O)O)sc2C)cc1 (configuration not stated)	16µM*	21µM*	-2%	12%	16%	-13%
SMILES	ELG1 genotox	FLuc counter	Luc counter	Rab9 promoter act	NPC1 prom act	SMN2 splice enh
COCCCn1c(=S)[nH]c2sc3c(c2c1=O)CCCC3	-8%	19µM*	nt	-4%	-3%	nt
CSc1cccc(NC(=S)N2CCC(c3ccccc3)C2)c1 (configuration not stated)	13%	15µM*	nt	14%	18%	nt
Fc1ccc(N=Cc2ccc[nH]2)cc1	1%	-9%	nt	-4%	0%	nt
CCS(=O)(=O)N1Cc2ccccc2CC1C(=O)Nc1nc2ccccc2s1 (configuration not stated)	2.3µM*	5.4µM*	-2%	10%	1%	-47%
O=C(CSc1nc(O)c(C/C=C/c2ccccc2)c(=O)[nH]1)Nc1cccc(F)c1	nt	11µM*	nt	nt	nt	-8%
CCCCNC(=O)Cn1c(=O)cc(C)c2c(C)nn(-c3cccc(Cl)c3C)c21	nt	-6%	nt	nt	nt	nt
O=C(Nc1ccc2c(c1)OCO2)c1ccc(Cl)nc1	?	?	-7%	28%	26%	28%
Cc1ccc(C(=O)NCC(=O)Nc2ccc3c(c2)OCCO3)cc1	1%	-5%	nt	12%	-4%	nt
CC1C/C(=C/c2ccco2)C(=O)/C(=C/c2ccco2)C1 (configuration not stated)	?	?	2%	-1%	-1%	-2%
COc1c(C(=O)Nc2nnc(C3CC3)s2)csc1Cl	?	?	nt	4µM*	4.5µM*	nt
O=[N+]([O-])c1ccc(-c2nc(-c3ccc(F)cc3)c(-c3ccncc3)[nH]2)cc1	nt	nt	-6%	-35%[46.1 µM]	-25%[46.1 µM]	-18%
CCOC(=O)c1cc(-c2ccc(F)cc2)n(CCC(=O)Nc2nc3ccc(OC)cc3s2)c1C	nt	-2%	nt	nt	nt	nt
COc1ccc2[nH]c(C(=O)Nc3ccc4c(c3)OCO4)cc2c1	17%	4.8µM*	nt	2.8µM*	3.2µM*	nt
Cc1cc(C(=O)COC(=O)Cc2n[nH]c(=O)c3ccccc23)c(C)n1CC(F)(F)F	0%	2%	nt	-1%	2%	nt
Cn1c(Sc2ccc(-c3cccnc3)n2C)ccc1-c1cccnc1	nt	nt	-5%[7.66 µM]	nt	nt	-8%[9.22 µM]
CCC1CCCCN1C(=O)Cn1c(=O)n(-c2ccccc2C(F)(F)F)c(=O)c2c(C)c(C(=O)N(C)C)sc21 (configuration not stated)	nt	-1%	nt	nt	nt	nt
